This is an account of results in paper PMC4552634, “A New Set of Chemical Starting Points with Plasmodium falciparum Transmission-Blocking Potential for Antimalarial Drug Discovery” (PLoS ONE, 2015).

One may read the % Inhibition as the drop in the measured response relative to a control, in per cent.

In all, about 13,000 compounds went through this assay and about 3,200 (25%) showed an effect of 50% or more. The list shows a part of the results.

The test system of this experiment is P. falciparum stage V gametocytes. Also noted: BacTiter-Glo ATP luminescence viability of purified stage V gametocytes in 384-well plates, per cent inhibition versus DMSO. The note with it: 48 h, 5 µM; inhibitor.
Take `COc1cc2c(cc1OC)CC(NCc1ccc(-c3ccc4nc[nH]c4c3)cc1)C2` [TCMDC-133474]: the “% Inhibition” value is reported as 37.11%. With `N#Cc1ccc(-c2ccc(C(=O)Nc3ccc4c(c3)CCN(C3CCC3)CC4)nc2)cc1` [TCMDC-136032] the figure was 15.17%; with `CN(C)CCN(Cc1ccccc1)c1ccc([N+](=O)[O-])cc1C(F)(F)F` [TCMDC-135372], 16.64%; with `Cc1ccc(C(=O)Nc2cccc([N+](=O)[O-])c2)cc1S(=O)(=O)N1CC(C)CC(C)C1` (stereo not drawn) [TCMDC-123731], 8.733%. Consider `COc1ccc(CCNCC(O)c2cccc(Br)c2)c(Cl)c1OC` (centres unmarked) [TCMDC-125478], for which the “% Inhibition” value is given as 12.88%. As for `COc1ccc(Cn2c(Nc3cccc(C(F)(F)F)c3)nc3ccc(C(=O)NCCN4CCCC4)cc32)cc1Cl` [TCMDC-138531], the figure is -30.77%. As for `CNC(=O)c1cnc(Nc2ccc(N3CCN(C)CC3)c(C)c2)nc1NC` [TCMDC-134162], the figure is 36.76%. With `CCc1c(CCNCCCCCCNCCc2ccc(Br)cc2)ccc(O)c1O` [TCMDC-132044] the figure was 115.9%; with `N[C@@H](COc1cccc2c(-c3ccncc3)c(-c3cccc(NC(=O)Nc4ccccc4)c3)nn12)c1ccccc1` [TCMDC-135512], 8.625%; with `O=C(Nc1ccc(Cl)cc1)c1cc(Cl)cc2[nH]c(C(F)(F)F)nc12` [TCMDC-141586], 55.63%. In the case of `Cc1cc(N2CCCC2)nc(/N=C(\N)Nc2cccc(C(F)(F)F)c2)n1` [TCMDC-138509], the “% Inhibition” value amounted to 20.83%. With `COc1cc2nc(NCCc3ccccc3)nc(NC(C)c3ccccc3)c2cc1OC` (stereo not drawn) [TCMDC-135384] the figure was 51.56%.

As to `COc1ccc2nccc([C@@H](O)CN3CCC(NCCNc4cccc(F)c4)CC3)c2c1` [TCMDC-140716], the “% Inhibition” value is on record as -36.18%. Regarding `COc1ccc(NC(=O)Nc2cccc(-c3ccc(-c4nc5ccc(C(F)(F)F)cc5[nH]4)cc3)c2)cc1` [TCMDC-133244], the “% Inhibition” value is reported as -27.48%. Consider `Cn1cncc1CCN(Cc1ccc(-c2ccc(C(F)(F)F)cc2)cc1)C(=O)Cn1c(SCc2cccc(F)c2F)cc(=O)c2ccccc21` [TCMDC-141451], for which the “% Inhibition” value came to 112.4%. As for `CCOc1ccc(C(=O)Nc2cc(Cl)ccc2O)cc1Cl` [TCMDC-123684], the figure is -34.32%; as for `CC(NCC(O)Cn1c2ccccc2c2ccccc21)c1ccccc1` (centres unmarked) [TCMDC-124073], 13.55%.

Regarding `COc1cccc2c(NCCNc3ccnc4c(OC)cccc34)ccnc12` [TCMDC-137880], the “% Inhibition” value was 30.12%. With `Oc1ccc(CN2Cc3ccccc3OC3(CCN(Cc4c[nH]c5cnccc45)CC3)C2)cc1` [TCMDC-133377] the figure was 0.4377%.

Consider `O=[N+]([O-])c1cccc(C(Nc2ccccn2)c2ccc3cccnc3c2O)c1` (centres unmarked) [TCMDC-125725], for which the “% Inhibition” value was 107%.

Regarding `CCCCNCc1ccc(-c2nc(CN(C(=O)Nc3cc([N+](=O)[O-])ccc3F)C3Cc4ccccc4C3)cs2)cc1` [TCMDC-141640], the “% Inhibition” value worked out at 54.3%. As for `CCCN(CC(=O)NCCc1ccccc1)c1ccc(C#N)c2ccccc12` [TCMDC-135545], the “% Inhibition” value is given as -10.84%. As for `COc1ccccc1N1CCN(C(C(=O)NCc2ccc3c(c2)OCO3)c2ccc(C)cc2)CC1` (centres unmarked) [TCMDC-135503], the figure is -4.748%; as for `CCCCCCCCn1c2c(c(=N)c3c1CCC3)CCC2` [TCMDC-125309], 92.39%; as for `CC1(C)N=C(N)N=C(N)N1c1ccc(Br)cc1` [TCMDC-123959], 18.18%.

For the molecule `COc1ccc(Cc2c(Cl)nc3nc(N)nc(N)c3c2C)cc1` [TCMDC-138055], the “% Inhibition” value worked out at 17.08%. As for `O=[N+]([O-])c1ccc(Oc2ccccc2CNCC2CCN(CC3CCCCC3)CC2)cc1` [TCMDC-141414], the figure is 46.86%; as for `O=C(Nc1cccc(-c2cccc(-c3nc4ccccc4[nH]3)c2)c1)Nc1ccc(F)c(F)c1F` [TCMDC-133226], -1.107%; as for `CCC1CCCCN1S(=O)(=O)c1ccc(NC(=O)c2cc(C)on2)cc1` (centres unmarked) [TCMDC-124618], -16.01%. As for `CN1CCC[C@H]1COc1ccc(CN2CC[C@H](NC(=O)c3ccc(Cl)c(Cl)c3)C2)cc1Cl` [TCMDC-140275], the figure is -2.162%; as for `CCC(C)CC(=O)Nc1ccc(OC)c(S(=O)(=O)N[C@@H]2CCN(C#N)C2)c1` (some centres unmarked) [TCMDC-134061], 14.31%. Turning to `Cc1cc(N2CCCC2)nc(Nc2ccc(NC(=O)Cc3ccccc3)cc2)n1` [TCMDC-124967], the “% Inhibition” value is reported as -3.146%. With `Cc1onc(-c2c(F)cccc2Cl)c1C(=O)Nc1ccccc1I` [TCMDC-125644] the figure was -7.209%. On to `Cc1[nH]c2ccccc2c1C1CCN(CC2CCC(NC(=O)/C=C/c3ccc(Cl)c(Cl)c3)CC2)CC1` (centres unmarked) [TCMDC-139482], for which the “% Inhibition” value is recorded as -16.12%.

`COc1ccc2nccc(N3CCC(CCNCc4ccc5c(n4)NC(=O)CS5)CC3)c2n1` [TCMDC-141944]: the “% Inhibition” value was 32.25%. With `COc1ccc(NC(=O)[C@H](CC(C)C)Nc2cc(C)nc(NCc3ccccc3C)n2)cc1` [TCMDC-134909] the figure was -97.01%.

For `CCCC1N=C(N)N=C(N)N1c1ccc(OC)cc1` (stereo not drawn) [TCMDC-131295], the “% Inhibition” value was -30.41%.

Take `Cc1cc(=O)c(-c2ccc(Oc3cccc(Cl)c3)cc2)c(C)[nH]1` [TCMDC-137265]: the “% Inhibition” value is 67.32%. With `COc1cccc2cc(C(=O)N[C@@H](CC(C)C)C(=O)N[C@H](C=NN(C)C(=O)OC(C)(C)C)Cc3ccccc3)oc12` [TCMDC-136133] the figure was 30.7%; with `CN(C)C(=O)CN1CCN(c2ncnc(N3CCc4c([nH]c5ccccc45)[C@@H]3c3ccc4c(c3)CCO4)n2)CC1` [TCMDC-138571], 5.552%. As for `CC[C@H](NC(=O)c1c(CC2CCN(CC(C)=O)CC2)c(-c2ccccc2)nc2ccccc12)c1ccccc1` [TCMDC-141946], the figure is 44.22%.
